Data from PubChem BioAssay AID651789 (National Center for Advancing Translational Sciences (NCATS), 2012).
Results filed as inconclusive are left out. A call without a number means that no potency is given here. Activity calls are given as the source filed them. Calls come from the whole dose curve; as a rule, active = well fitted inhibition curve with a large enough effect; inconclusive = small, poorly fitted or top-dose-only effect; inactive = no such curve, though single readings can be large or run the other way.
Potency is the fitted concentration of half-maximal effect.

Test: Acumen qHTS Assay for Inhibitors of the mTORC1 Signaling Pathway in WT MEF Cells: Hit Validation; note: nearly all actives have a fitted effect of over 60% in size
Conditions: Acumen imaging; series mostly up to 37.3 µM
Summary of the method: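 Read-out is immunofluorescent phospho-rpS6 (Ser235/236) normalised to PI-stained cell number, reported as % active cells using a 7.5 nM rapamycin threshold. Cells: WT or Tsc2-/-, p53-/- MEFs, compound-exposed 24 h at 37C; PI count also tracks viability.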
In the case of `CCc1ccc(S(=O)(=O)c2c(C(=O)c3ccc(C)c(C)c3)cnc3ccccc23)cc1`, the Potency is reported as “inactive”.
In the case of `CCCCS(=O)(=O)c1nc(-c2ccc(Br)cc2)cc(-c2ccccc2)c1C#N`, the Potency is reported as 5.21 µM (active).
In the case of `O=C(C1CCN(c2nc3ccccc3[nH]2)CC1)N1CCN(c2cccc(Cl)c2)CC1`, the Potency is reported as “inactive”.
For `CCOc1ccc(CC(=O)NC2CC(=O)N(c3ccc4c(c3)OCCO4)C2)cc1` (stereo not given), the Potency was “inactive”.
In the case of `CC(C)c1ccc(NS(=O)(=O)c2ccc3nc(-c4ccccc4)[nH]c3c2)cc1`, the Potency is reported as “inactive”.
With `CCOc1ccc(NC(=O)c2sc3nc4c(cc3c2N)CCCCCC4)cc1` the Potency was “inactive”.
For `Cc1nn(C(C)C(=O)NC2CCC(C)CC2)c(=O)c2c1sc1ccccc12` (stereo not given), the Potency was “inactive”.
For `COc1ccc(CCNC(=O)c2ccc3c(c2)N(Cc2ccccc2)CCS3)cc1OC`, the Potency was “inactive”.
With `CCN(CC)CCNC(=O)c1ccc(Cn2c(=O)c3cccn3c3cccnc32)cc1` the Potency was “inactive”.
In the case of `CCOc1ccccc1NC(=O)CSc1cc(=O)n(CC)c2ccccc12`, the Potency is reported as “inactive”.
In the case of `COc1ccc(CNC(=O)C2CCN(c3nc4ccc(C)cc4[nH]3)CC2)cc1`, the Potency is reported as “inactive”.
With `CCOc1ccc(-n2c(C)nc3c(cnn3-c3ccc(C)cc3)c2=O)cc1` the Potency was “inactive”.
For `CCCCN(CC)CCNC(=O)C1CCN(c2nnc(C)c3c(C)n(-c4ccc(C)cc4)nc23)CC1`, the Potency was “inactive”.
With `COc1ccc2nc(NC(=O)c3nc(S(=O)(=O)Cc4ccccc4F)ncc3Cl)sc2c1` the Potency was 13.1 µM (active).
In the case of `CCn1c(CN2CCC(C)CC2)nc2cc(NC(=O)c3ccccc3[N+](=O)[O-])ccc21`, the Potency is reported as “inactive”.
In the case of `COc1ccc(-c2nc(S(=O)(=O)c3ccc(Cl)cc3)c(N3CCCCCC3)o2)cc1`, the Potency is reported as “inactive”.
With `CC1CCN(S(=O)(=O)c2ccc(C(=O)Nc3sc4c(c3C(N)=O)CC(C)(C)NC4(C)C)cc2)CC1` the Potency was 3.29 µM (active).
In the case of `COc1ccc(Cn2c(C(=O)O)c(CNCc3ccccc3F)c3ccc(OC)cc32)cc1`, the Potency is reported as “inactive”.
For `COC(=O)c1ccccc1NC(=O)CSc1n[nH]c(CC(C)C)n1`, the Potency was “inactive”.
In the case of `CCc1ccc(-n2c(=O)c3c4c(sc3n(CC(=O)c3ccc(F)cc3)c2=O)CCC4)cc1`, the Potency is reported as 18.5 µM (active).
For `COc1cccc(-n2c(-c3ccc(C)cc3)cc3c2CC(C)(C)CC3=O)c1`, the Potency was “inactive”.
In the case of `Cc1cccc(OCc2ccc(-c3nc(C#N)c(NCCN(C)C)o3)o2)c1`, the Potency is reported as “inactive”.
For `CCS(=O)(=O)c1oc(-c2ccc(F)cc2)nc1S(=O)(=O)c1ccc(Br)cc1`, the Potency was 4.65 µM (active).
With `COc1ccccc1C(=O)Nc1ccc2nc(N3CCC(C)CC3)cc(C)c2c1` the Potency was “inactive”.
With `COc1cccc(C2CC(=O)Nc3cc4c(cc32)OCCO4)c1OC` (stereo not given) the Potency was “inactive”.
With `O=C(NCCSc1c(-c2ccc(F)cc2)[nH]c2ccccc12)c1ccc(S(=O)(=O)N2CCOCC2)cc1` the Potency was “inactive”.
With `Cc1cccc(Cn2cc(C(=O)Nc3ccc(F)c(C(F)(F)F)c3)ccc2=O)c1` the Potency was “inactive”.
With `Cn1nnnc1SCCCNCc1cc(Cl)ccc1OCc1ccc(F)cc1` the Potency was “inactive”.
With `CCOC(=O)c1ccc(N2C(=O)c3n[nH]c(-c4cccs4)c3C2c2cccc(F)c2)cc1` (stereo not given) the Potency was “inactive”.
In the case of `Cc1ccc(NC(=O)CSc2ncc3c(n2)-c2ccccc2N(C)S3(=O)=O)c(Cl)c1`, the Potency is reported as “inactive”.
For `O=C(NCCc1nc2ccccc2n1Cc1ccc(Cl)cc1Cl)c1ccco1`, the Potency was “inactive”.
For `COc1cc(NC(=O)Cn2nc(C(F)(F)F)c3c2CCCC3)c(OC)cc1Cl`, the Potency was “inactive”.
For `Cc1cccc(NC(=O)c2nc(S(C)(=O)=O)ncc2Cl)c1`, the Potency was 1.65 µM (active).
For `CC(C(=O)NCc1cccc(Br)c1)n1ncn2cccc2c1=O` (stereo not given), the Potency was “inactive”.
With `CCCCS(=O)(=O)c1oc(-c2ccc(F)cc2)nc1S(=O)(=O)c1ccccc1` the Potency was 0.656 µM (active).
In the case of `CCC(Sc1nncn2c1cc1oc(C)cc12)C(=O)Nc1ccc(F)cc1` (stereo not given), the Potency is reported as “inactive”.
With `COc1ccccc1CNC(=O)CCCn1c(=O)c2cccn2c2ccccc21` the Potency was “inactive”.
In the case of `CCOC(=O)C1CCN(C(=O)CSc2c3c(nc4ccc(Cl)cc24)CCCC3)CC1`, the Potency is reported as “inactive”.
With `O=C(CCCn1ccc2cc(S(=O)(=O)N3CCCC3)ccc21)NCc1ccc(Cl)cc1` the Potency was “inactive”.
For `CCOc1ccc(S(=O)(=O)N(C(=O)c2ccncc2)c2ccc3oc(C)c(C(=O)OC)c3c2)cc1`, the Potency was 14.7 µM (active).
